Two molecules from the supplement of paper PMC11732987, “Enantioselective OTUD7B fragment discovery through chemoproteomics screening and high-throughput optimisation” (Communications Chemistry, 2025) can be followed below.

Values without a mark were called inactive.

For one experiment, the target named is T1, USP38 (UniProt Q8NB14).
T1 sequence (whole entry): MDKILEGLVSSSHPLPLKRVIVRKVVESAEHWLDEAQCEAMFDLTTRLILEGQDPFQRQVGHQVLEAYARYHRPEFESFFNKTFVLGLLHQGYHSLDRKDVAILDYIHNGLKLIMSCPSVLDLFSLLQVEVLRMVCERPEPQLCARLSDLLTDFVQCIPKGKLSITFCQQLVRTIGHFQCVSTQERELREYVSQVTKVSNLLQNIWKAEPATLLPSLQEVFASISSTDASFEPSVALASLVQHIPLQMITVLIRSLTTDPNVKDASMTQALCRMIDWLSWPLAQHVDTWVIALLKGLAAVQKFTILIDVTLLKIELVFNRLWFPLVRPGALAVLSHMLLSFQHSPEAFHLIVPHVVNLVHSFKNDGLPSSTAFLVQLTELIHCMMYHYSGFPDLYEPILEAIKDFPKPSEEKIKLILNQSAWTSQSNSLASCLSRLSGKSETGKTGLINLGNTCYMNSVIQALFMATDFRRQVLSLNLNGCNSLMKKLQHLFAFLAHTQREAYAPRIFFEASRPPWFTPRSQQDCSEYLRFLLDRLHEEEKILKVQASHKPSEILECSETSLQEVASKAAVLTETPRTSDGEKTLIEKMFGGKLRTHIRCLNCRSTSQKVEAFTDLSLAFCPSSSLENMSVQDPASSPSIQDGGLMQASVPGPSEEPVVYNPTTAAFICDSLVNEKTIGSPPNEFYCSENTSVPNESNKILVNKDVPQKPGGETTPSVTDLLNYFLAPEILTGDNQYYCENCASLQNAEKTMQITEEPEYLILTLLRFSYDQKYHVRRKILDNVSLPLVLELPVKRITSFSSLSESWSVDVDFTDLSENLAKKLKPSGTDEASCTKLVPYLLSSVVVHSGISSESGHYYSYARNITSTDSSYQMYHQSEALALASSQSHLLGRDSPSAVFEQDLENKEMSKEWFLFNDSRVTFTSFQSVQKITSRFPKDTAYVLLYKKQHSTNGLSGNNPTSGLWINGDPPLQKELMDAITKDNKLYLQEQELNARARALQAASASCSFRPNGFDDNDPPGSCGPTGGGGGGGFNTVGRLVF
In words: log2 ratio of Biotin-Ahx-Ub-VS probe labelling (compound/DMSO); higher = less target engagement, active = hit call of the paper (q ≤ 0.05, log2 ratio ≤ -1). Particulars: treatment time: 3 h. The essentials:
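Values are average ratios of compound to vehicle from an unpaired t-test, limited to proteins with at least two unique peptides. HEK293T lysate (495 µg per sample, in Tris/CHAPS/IGEPAL buffer with protease inhibitors) was exposed in triplicate to a concentration series of compound or to vehicle for 3 h, then to Biotin-Ahx-Ub-VS at 0.5 µM final for 1 h. Labelled deubiquitinases were enriched on NeutrAvidin, digested with LysC and trypsin, and analysed by diaPASEF LC-MS/MS. Ratios are given on a log2 scale from Spectronaut label-free protein quantities normalised to the global median.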

The target in another experiment is T2, ALG13 (UniProt Q9NP73).
T2 sequence (whole entry): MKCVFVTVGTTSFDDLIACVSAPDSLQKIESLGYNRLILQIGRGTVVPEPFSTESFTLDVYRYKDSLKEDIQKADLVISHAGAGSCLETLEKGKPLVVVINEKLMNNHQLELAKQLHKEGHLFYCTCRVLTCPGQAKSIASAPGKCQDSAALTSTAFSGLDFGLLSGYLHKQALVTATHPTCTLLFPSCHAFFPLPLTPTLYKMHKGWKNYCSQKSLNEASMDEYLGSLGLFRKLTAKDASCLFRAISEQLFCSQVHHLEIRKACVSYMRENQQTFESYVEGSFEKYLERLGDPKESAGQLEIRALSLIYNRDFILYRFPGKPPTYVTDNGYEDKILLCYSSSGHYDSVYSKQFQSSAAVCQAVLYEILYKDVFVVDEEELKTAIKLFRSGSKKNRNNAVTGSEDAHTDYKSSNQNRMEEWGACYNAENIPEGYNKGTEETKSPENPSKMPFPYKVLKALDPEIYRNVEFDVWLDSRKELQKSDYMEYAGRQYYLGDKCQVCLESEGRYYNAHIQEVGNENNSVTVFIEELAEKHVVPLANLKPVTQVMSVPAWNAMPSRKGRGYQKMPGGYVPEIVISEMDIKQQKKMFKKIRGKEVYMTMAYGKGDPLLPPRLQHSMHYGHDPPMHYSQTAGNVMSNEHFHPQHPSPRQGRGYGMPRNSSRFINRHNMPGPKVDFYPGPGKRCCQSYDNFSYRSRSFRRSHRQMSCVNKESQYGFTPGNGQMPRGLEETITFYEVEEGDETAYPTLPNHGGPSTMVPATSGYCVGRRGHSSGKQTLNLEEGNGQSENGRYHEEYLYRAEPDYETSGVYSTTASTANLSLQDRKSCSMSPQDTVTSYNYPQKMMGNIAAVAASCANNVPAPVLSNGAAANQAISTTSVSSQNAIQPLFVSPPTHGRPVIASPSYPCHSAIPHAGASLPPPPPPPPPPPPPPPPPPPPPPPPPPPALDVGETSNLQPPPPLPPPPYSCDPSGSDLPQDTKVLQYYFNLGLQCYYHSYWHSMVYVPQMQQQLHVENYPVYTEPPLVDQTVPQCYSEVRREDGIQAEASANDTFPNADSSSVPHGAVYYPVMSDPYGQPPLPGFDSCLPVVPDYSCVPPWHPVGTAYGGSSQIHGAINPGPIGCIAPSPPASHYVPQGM
In words: log2 ratio of Biotin-Ahx-Ub-VS probe labelling (fragment/DMSO); higher = less target engagement (more negative = stronger competition), active = hit call of the paper (q ≤ 0.05, log2 ratio ≤ -1). Particulars: compound concentration: 200 uM; treatment time: 3 h. The essentials: (§1)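 Fragment (200 µM) or vehicle was incubated for 3 h with triplicate HEK293T lysate samples of 495 µg, which were then treated with Biotin-Ahx-Ub-VS at 0.5 µM final for 1 h. Labelled DUBs were enriched on NeutrAvidin, digested with LysC and trypsin, and analysed by diaPASEF LC-MS/MS. Values are average log2 fragment/vehicle ratios from an unpaired t-test on global-median-normalised Spectronaut label-free quantities, using proteins with ≥2 unique peptides.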

The target in another experiment is ATXN3 (UniProt P54252). The description is as above. The conditions noted are these: compound concentration: 200 uM; treatment time: 3 h. The method in brief:
as §1

A further experiment addresses T3, BAP1 (UniProt Q92560).
T3 sequence (whole entry): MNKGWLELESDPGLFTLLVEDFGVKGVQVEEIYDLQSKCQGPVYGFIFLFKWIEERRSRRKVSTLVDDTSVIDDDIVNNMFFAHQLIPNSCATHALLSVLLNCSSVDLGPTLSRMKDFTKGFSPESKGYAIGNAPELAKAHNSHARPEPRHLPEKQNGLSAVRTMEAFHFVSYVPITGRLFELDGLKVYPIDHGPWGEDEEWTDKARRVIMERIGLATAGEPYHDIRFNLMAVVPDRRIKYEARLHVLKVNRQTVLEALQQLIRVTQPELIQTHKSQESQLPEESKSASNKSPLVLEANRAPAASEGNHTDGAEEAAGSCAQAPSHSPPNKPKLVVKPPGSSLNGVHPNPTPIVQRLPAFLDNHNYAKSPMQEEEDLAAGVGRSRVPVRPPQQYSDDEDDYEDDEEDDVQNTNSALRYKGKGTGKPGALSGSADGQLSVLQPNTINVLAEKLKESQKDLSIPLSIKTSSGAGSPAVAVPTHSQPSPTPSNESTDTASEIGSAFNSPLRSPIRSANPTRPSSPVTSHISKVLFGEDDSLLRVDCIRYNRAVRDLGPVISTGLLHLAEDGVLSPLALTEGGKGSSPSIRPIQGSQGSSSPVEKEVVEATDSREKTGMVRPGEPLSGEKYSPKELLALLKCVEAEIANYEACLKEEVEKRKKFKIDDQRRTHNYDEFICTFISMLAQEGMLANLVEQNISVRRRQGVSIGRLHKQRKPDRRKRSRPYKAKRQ
Described as above. Particulars: compound concentration: 200 uM; treatment time: 3 h. The method in brief: as §1

A further experiment deals with EIF3F (UniProt O00303). The description is as above. The conditions noted are these: compound concentration: 200 uM; treatment time: 3 h. The essentials:
as §1

For a further experiment, the target named is EIF3H (UniProt O15372). Described as above. Particulars: compound concentration: 200 uM; treatment time: 3 h. The essentials: as §1
The target of the next experiment is T4, FAM105A (UniProt Q9NUU6).
T4 sequence (whole entry): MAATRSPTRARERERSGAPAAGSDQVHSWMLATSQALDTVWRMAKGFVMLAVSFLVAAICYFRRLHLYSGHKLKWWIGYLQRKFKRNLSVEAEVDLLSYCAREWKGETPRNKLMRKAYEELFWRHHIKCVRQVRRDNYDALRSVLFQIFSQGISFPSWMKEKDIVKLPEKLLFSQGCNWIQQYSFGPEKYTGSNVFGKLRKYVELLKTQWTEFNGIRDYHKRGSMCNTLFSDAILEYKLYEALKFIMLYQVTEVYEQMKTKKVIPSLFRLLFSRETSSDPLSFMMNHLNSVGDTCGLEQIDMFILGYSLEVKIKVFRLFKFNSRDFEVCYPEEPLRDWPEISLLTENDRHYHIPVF
The experiment is described as above. Particulars: compound concentration: 200 uM; treatment time: 3 h. The method in brief: as §1

For another experiment, the target named is OTUB1 (UniProt Q96FW1). Described as above. The conditions noted are these: compound concentration: 200 uM; treatment time: 3 h. The method in brief: as §1
In the next experiment the target is T5, OTUD4 (UniProt Q01804).
T5 sequence (whole entry): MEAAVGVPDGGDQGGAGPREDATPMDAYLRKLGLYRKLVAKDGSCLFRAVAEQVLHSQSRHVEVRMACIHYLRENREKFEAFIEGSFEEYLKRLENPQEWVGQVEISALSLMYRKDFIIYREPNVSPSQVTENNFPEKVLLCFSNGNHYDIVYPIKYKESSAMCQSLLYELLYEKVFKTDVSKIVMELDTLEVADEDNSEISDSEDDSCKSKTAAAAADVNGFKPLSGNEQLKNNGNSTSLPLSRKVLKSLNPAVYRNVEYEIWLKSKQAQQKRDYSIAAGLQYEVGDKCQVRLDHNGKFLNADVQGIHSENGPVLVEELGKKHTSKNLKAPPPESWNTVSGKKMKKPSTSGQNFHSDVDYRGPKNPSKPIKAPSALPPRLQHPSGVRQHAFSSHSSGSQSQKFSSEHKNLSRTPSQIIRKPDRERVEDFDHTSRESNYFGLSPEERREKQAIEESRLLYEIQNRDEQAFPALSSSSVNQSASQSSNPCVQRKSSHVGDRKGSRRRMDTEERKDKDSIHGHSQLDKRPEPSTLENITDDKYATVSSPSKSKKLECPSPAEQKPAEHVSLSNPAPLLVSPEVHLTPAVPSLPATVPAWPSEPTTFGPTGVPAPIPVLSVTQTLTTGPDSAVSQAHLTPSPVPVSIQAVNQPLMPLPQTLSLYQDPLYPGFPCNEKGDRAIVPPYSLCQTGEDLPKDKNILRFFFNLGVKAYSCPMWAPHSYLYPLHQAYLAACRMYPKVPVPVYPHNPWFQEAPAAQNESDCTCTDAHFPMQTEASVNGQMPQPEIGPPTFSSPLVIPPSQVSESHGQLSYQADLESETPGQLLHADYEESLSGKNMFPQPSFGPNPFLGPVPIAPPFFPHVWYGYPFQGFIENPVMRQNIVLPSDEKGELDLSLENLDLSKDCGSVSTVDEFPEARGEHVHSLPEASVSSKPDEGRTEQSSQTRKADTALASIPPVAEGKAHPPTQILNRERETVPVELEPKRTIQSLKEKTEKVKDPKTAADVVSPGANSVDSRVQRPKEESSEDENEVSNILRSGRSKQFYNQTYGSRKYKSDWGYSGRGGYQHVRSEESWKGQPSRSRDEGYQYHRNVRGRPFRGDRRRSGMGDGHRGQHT
The description is as above. Particulars: compound concentration: 200 uM; treatment time: 3 h. The method in brief:
as §1

For a further experiment, the target named is T6, OTUD5 (UniProt Q96G74).
T6 sequence (whole entry): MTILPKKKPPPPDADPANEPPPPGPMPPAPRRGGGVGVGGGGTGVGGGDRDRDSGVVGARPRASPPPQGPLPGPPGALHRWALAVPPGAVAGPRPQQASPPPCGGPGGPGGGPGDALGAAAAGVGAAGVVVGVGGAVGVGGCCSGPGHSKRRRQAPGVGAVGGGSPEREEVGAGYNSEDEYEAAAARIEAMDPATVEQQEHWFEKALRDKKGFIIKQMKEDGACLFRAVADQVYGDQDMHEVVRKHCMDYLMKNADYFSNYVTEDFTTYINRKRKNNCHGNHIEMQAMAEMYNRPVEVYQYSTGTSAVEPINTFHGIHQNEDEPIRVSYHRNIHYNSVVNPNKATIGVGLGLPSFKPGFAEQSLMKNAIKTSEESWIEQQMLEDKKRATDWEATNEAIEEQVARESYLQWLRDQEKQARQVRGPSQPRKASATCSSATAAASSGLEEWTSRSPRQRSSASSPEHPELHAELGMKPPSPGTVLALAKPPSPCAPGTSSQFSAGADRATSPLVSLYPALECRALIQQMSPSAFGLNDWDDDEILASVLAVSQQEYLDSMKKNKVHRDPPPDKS
The description is as above. The conditions noted are these: compound concentration: 200 uM; treatment time: 3 h. The essentials:
as §1

Chain of EIF3F (O00303 whole entry): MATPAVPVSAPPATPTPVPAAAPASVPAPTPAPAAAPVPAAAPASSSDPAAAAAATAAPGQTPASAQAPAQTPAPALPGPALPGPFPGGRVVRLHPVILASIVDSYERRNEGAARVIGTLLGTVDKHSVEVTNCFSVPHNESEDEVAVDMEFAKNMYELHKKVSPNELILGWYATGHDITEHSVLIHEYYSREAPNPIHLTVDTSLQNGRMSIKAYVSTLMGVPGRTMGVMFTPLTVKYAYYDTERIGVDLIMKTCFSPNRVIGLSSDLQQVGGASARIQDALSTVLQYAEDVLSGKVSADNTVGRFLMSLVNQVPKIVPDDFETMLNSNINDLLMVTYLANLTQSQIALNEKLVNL
Chain of EIF3H (O15372 whole entry): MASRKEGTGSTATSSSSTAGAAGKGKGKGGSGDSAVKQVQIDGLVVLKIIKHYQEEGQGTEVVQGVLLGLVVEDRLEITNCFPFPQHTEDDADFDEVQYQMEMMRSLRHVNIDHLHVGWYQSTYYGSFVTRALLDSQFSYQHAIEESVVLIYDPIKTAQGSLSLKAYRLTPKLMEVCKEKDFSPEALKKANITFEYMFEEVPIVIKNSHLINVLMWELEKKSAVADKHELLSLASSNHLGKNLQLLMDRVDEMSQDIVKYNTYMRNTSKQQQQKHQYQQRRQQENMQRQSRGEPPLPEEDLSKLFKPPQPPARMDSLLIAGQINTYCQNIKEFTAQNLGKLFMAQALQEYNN
Chain of ATXN3 (P54252 whole entry): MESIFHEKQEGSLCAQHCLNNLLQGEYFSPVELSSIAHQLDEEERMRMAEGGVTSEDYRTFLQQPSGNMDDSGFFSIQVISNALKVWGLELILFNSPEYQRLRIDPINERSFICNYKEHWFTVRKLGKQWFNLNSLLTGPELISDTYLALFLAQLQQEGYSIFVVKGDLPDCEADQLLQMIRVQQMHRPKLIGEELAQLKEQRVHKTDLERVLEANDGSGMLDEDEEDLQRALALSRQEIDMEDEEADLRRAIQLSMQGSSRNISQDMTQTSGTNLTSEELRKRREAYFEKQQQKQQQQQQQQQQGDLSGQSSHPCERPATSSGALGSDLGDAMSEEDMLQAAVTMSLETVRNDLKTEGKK
Chain of OTUB1 (Q96FW1 whole entry): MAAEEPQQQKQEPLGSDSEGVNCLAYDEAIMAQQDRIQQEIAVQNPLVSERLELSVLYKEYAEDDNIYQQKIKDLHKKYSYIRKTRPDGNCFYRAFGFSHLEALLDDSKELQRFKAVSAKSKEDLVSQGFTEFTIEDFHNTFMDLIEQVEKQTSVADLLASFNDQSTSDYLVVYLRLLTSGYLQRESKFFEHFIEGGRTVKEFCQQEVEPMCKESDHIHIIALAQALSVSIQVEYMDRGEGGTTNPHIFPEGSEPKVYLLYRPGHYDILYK

For the molecule `O=C(CCl)N[C@H]1CCCc2ccccc21`, the “log2 ratio of Biotin-Ahx-Ub-VS probe labelling” value (shortened to “log2 ratio”) with USP38 (compound concentration: 0.78uM) was -0.147; with USP38 (compound concentration: 1.56uM), -0.192; in the experiment with USP38 (compound concentration: 3.13uM) it was -0.169; with USP38 (compound concentration: 6.25uM), -0.0221; with USP38 (compound concentration: 12.5uM) it was -0.0585; with USP38 (compound concentration: 25uM), -0.166. Moreover, the entries for the “log2 ratio” value with USP38 (compound concentration: 50uM), with USP38 (compound concentration: 100uM) and with USP38 (compound concentration: 200uM) were -0.069, -0.102 and -0.211, respectively.
For the molecule `C/C(=C\CNC(=O)CCl)c1cnn(C)c1.Cl`, the “log2 ratio” value in the experiment with ALG13 is 0.0802; with ATXN3, -0.277; with BAP1 it was -1.56 (active); in the experiment with EIF3F, -0.217; in the experiment with EIF3H it was 0.0454; in the experiment with FAM105A, 0.298. The “log2 ratio” value with OTUB1 was -0.376; with OTUD4, 0.00615; in the experiment with OTUD5, -0.115.
